# A selection follows.
# aSyn UTR act = Activators via SNCA 5'UTR binding, MLPCN; alpha-synuclein 5'UTR reporter, activators screen; activity score, % (tested at 7.5 µM), hits read low; actives 7.1% (n = 300,000); AID 1814; in the data active = activity score below about -60%
# Starred values were filed as active, the others as inactive.
SMILES,aSyn UTR act
CC(C)(C)c1ccc(C(=O)NCCOc2ccccc2F)cc1,77.5
c1ccc(Oc2cc(-n3cccn3)ncn2)cc1,-139.6*
CC(=O)c1cccc(NS(=O)(=O)c2ccc3c(c2)N(C(C)=O)CCO3)c1,-69.7*
CCCc1ccc(OCc2ccc(C(=O)N/N=C/c3cccnc3)o2)cc1,-143.1*
Cc1cccc(NC(=O)c2cc(-c3ccc(C)s3)nc3ccccc23)n1,-93.3*
NC(=NCc1ccco1)NC(=O)c1ccc(Cl)cc1,-127.7*
COc1cccc(CN(C)C(=O)CCc2nnc(-c3ccsc3)o2)c1,-79.7*
Cc1[nH]cnc1C(=O)N/N=C/c1c(Cl)cccc1Cl,-72.6*
N/C(=N\OC(=O)c1cccc2ccccc12)c1cccnc1,-184.0*
O=C1CC(/C=C/c2ccc(Cl)cc2)=Nc2ccccc2N1,-225.7*
O=C(Nc1ccc2c(c1)CCC2)c1cccc(OC(F)F)c1,-125.6*
Cc1ccc(-c2nn(CC(=O)NCc3cc(-c4nn(C)c(=O)c5ccccc45)ccc3C)c(=O)c3ccccc23)cc1,113.5
O=C(NCCc1ccccc1)Nc1ccc(Cl)cc1,-178.1*
CCCc1cc(NC(=O)CCl)n(-c2ccccc2)n1,-79.4*
Cn1c(=Nc2ccccc2)sc2ccccc21,-76.6*
CC(Cc1ccccc1)C(=O)NCc1nc2ccccc2s1 (stereo not drawn),-75.3*
Cc1cccn2c(=O)c3cc(C(=O)NCCN4CCOCC4)c(=N)n(CCc4ccccc4)c3nc12,-128.5*
CSc1ccccc1OCc1cc(C(=O)NC(C)c2cnn(C)c2)no1 (stereo not drawn),-61.7*
CCOC(=O)c1cnn(-c2ccc(C(C)C)cc2)c1NC(=O)C1CCC1,-81.0*
Cc1nc(-c2ccccn2)sc1C(=O)Nc1ccc(Cl)c(Cl)c1,-78.4*
COc1ccc(OC)c(N/C=C/C(=O)c2ccccc2)c1,82.7
C[n+]1c(/C=C/c2ccc3c(c2)OCO3)ccc2ccccc21,-149.8*
CCOc1ccc(Nc2nc3ccccc3n2C)cc1,-163.4*
S=C(NCc1ccccn1)Nc1ccc(Br)cc1Cl,-143.2*
N#Cc1nc(-c2ccccc2F)oc1NCCc1ccccn1,-81.3*
SMILES,aSyn UTR act
N#Cc1cc2c(nc1SCC(=O)Nc1sc3c(c1C#N)CCC3)CCCCC2,-122.1*
O=C(Nc1nc2ccc(Cl)cc2s1)[C@@H]1CCCN1C(=O)c1cccs1,-92.1*
O=C(Nc1ccc(CN2CCOCC2)cc1)c1ccc(Br)cc1,-173.4*
CCCn1nnc(NC(=O)c2sc3ccccc3c2Cl)n1,-104.1*
CN(C)/N=C/c1ccc(N2CCOCC2)cc1,-96.4*
Clc1ccc(OCc2nc(-c3ccncc3)no2)c(Br)c1,-118.8*
COc1ccc(OC(=O)c2cnn(-c3ccccc3)c2C)cc1,-222.5*
COc1ccccc1OCCCOc1ccc([N+](=O)[O-])cc1Cl,-119.1*
Cc1cccc(C)c1NS(=O)(=O)c1ccc(-c2cnc(C3CC3)o2)cc1,102.7
COC(=O)C(Cc1ccc(OC(=O)c2ccc(C(F)(F)F)cc2)cc1)N1Cc2ccccc2C1=O (stereo not drawn),-137.2*
Cc1nnc(NC(=O)c2csc3c2CCC(C)C3)s1 (stereo not drawn),-99.8*
CC(=O)Nc1nc2cc3c(cc2s1)OCO3,-99.8*
Cc1ccc(NC(=O)CN2CCCCCC2)c(Br)c1,-203.6*
COc1ccc(CN=C2NN=C(c3ccccc3)CS2)cc1,-113.9*
COC(=O)c1ccccc1NC(=O)c1cc2ccccc2o1,-78.9*
CN(C)c1ccc(C(=O)OCc2ccccc2)cc1,-74.5*
CCOC(=O)N/N=C/c1ccc(F)cc1F,-76.6*
CCOC(=O)c1csc(NC(=O)C2=COCCO2)n1,-86.7*
CCOc1ccc(Nc2cc(C)nc(-n3nc(C)cc3C)n2)cc1,62.9
Cn1c(C(=O)NCC2CCCO2)cc2oc3ccccc3c21 (stereo not drawn),-187.9*
O=C(Nc1nc2ccccc2s1)c1ccc(F)cc1,-89.4*
CN(C)c1ccc(NC(=O)Nc2ccc3snnc3c2)cc1,-115.1*
COCCNC(=O)c1noc2c1CCc1cc(OC)ccc1-2,-98.3*
Cc1ccc(NC(=S)NNC(=S)Nc2ccc(C)cc2C)cc1,112.8
CC(C)Cn1c(=O)c(C(=O)Nc2ccncc2)c(O)c2ccccc21,65.8
SMILES,aSyn UTR act
Cc1cc(N2CCN(Cc3cn(C)nc3-c3ccccc3F)CC2)cc(C)n1,90.9
O=[N+]([O-])c1ccc2nc(-c3ccccc3)n(OCc3ccc(Cl)cc3)c2c1,-86.5*
O=C(CSc1nnc(-c2ccc(OC(F)F)cc2)o1)N1CCOCC1,-67.0*
O=C(Nc1nccs1)c1cc2c(s1)CCCCC2,72.0
COc1ccc2c(CC(=O)Nc3nccs3)coc2c1,-101.3*
C=CCOc1ccc(NC(=O)C(=O)NCCCn2ccnc2)cc1,51.0
COC(=O)c1c(C)[nH]c(C(=O)/C=C/c2ccc(C)cc2)c1C,-73.0*
COc1cccc(NC(=O)Nc2ccccc2Br)c1,-120.5*
Cc1ccc2c(CC(=O)N3CCc4ccccc43)coc2c1,-161.4*
COc1ccc(-c2nnc(SCC(=O)N3CCCC3)o2)cc1,-107.3*
COc1ccc(C(=O)CSc2cc(C)[nH]c(=O)n2)cc1,-85.6*
CC(=O)c1sc(-c2ccc(Cl)cc2)nc1C,-100.9*
Cc1occc1C(=O)Nc1cccc(C(=O)O)c1,-84.5*
Cc1cc2c(ccc3c2no[n+]3[O-])nn1,-99.8*
Cc1cc(NC(=O)c2ccc(Br)c([N+](=O)[O-])c2)no1,-81.1*
CCOC(=O)c1ccc(NC(=O)COc2ccc(CNC3CCCCC3)cc2OC)cc1,-63.1*
CC(=O)c1ccc(N/C=C/C(=O)c2ccc(Br)cc2)cc1,-225.7*
COc1ccc(/C=N/NC(=O)c2ccn[nH]2)cc1CSc1ccccn1,-66.8*
Cn1c(N)c(C(=O)/C=C/c2ccccc2)c(=O)[nH]c1=O,-139.7*
CCc1cc2c(SCC(=O)c3ccccc3)ncnc2s1,-122.3*
CCOC(=O)c1ccc(NC(=O)c2cccc(S(=O)(=O)N3c4ccccc4CC3C)c2)s1 (stereo not drawn),83.1
COc1ccc(-c2cc3c(nn2)-c2ccccc2C3=O)cc1,98.4
N#Cc1c(N)nc(N)nc1Nc1ccc(Br)cc1,-63.9*
O=C(Nc1ccccc1)Nc1ccc(Br)cc1F,-163.1*
O=C(/C=C/c1ccnc2ccccc12)c1cccs1,-79.9*
SMILES,aSyn UTR act
COc1ccc(-c2noc(-c3ccc(Br)o3)n2)cc1OC,-96.8*
Cn1nc(-c2ccc(Cl)cc2)nc2c(=O)n(C)c(=O)nc1-2,110.4
CC(=O)N1CCc2cc(S(=O)(=O)NCCC(=O)Nc3ccc4c(c3)OCCO4)ccc21,-175.8*
CCOC(=O)c1sc(-c2ccccn2)nc1C,-125.5*
CN1c2ccsc2/C(=N/Nc2ccc(F)cc2)CS1(=O)=O,-187.0*
CCc1ccc2c(c1)C1(NN=C(c3cccc4ccccc34)S1)C(=O)N2 (stereo not drawn),76.3
Cc1ccc(S(=O)(=O)Cc2ccc(C(=O)N3CCN(c4cccc(C)c4C)CC3)o2)cc1,88.5
Cc1ccc(OCC(=O)N/N=C\c2cn(Cc3ccccc3)c3ccccc23)cc1C,76.1
c1ccc(OCc2nc3ccccc3[nH]2)cc1,-152.6*
O=C1S/C(=C\c2cccs2)C(=O)N1c1ccc(O)cc1,-133.3*
Brc1c(CSc2nc3ccccc3s2)nc2ncccn12,-109.6*
CCC(=O)NCCc1nc2cc(NC(=O)c3ccc(OC)cc3)ccc2n1C,-119.2*
NCCCn1c(C(=O)c2cc(Cl)c(N)c(Cl)c2)c2ccc([N+](=O)[O-])cc2[n+]1[O-],100.5
Cc1nc2ccc(NC(=O)COc3ccccc3F)cc2s1,-132.9*
Cc1cnc(NC(=O)c2cccs2)s1,-82.3*
Cc1ccc(C)c(Nc2nc(N)c3ccccc3n2)c1,-157.4*
